The full ranking holds about 5,000 sequences; the median of “log2 normalized fluorescence” is about 0.089, and the highest 2% start at about 0.81. The list comes from a sample in which the highest values are over-represented; it also holds similar and randomly drawn sequences.
The sequences below were run against MYC (p64);MAX (p21), in MYC:MAX (human;human, UniProt P01106-1;P61244-2 1-439;1-151, |) (assay: protein-binding microarray (anti-MAX antibody); PBM: 15 mM Tris-HCl pH 7.5, 100 mM KCl, 0.075% NP40, 7.5 mM beta-mercaptoethanol, 375 ng/ul BSA, 8 ng/ul poly(dA-dT):(dA-dT), 550 ng complex, 60 min, room tempe; high values mean tight binding). Conditions: protein: recombinant;recombinant; tags: 6xHis;6xHis; copies: 1;1; label: 3' end of printed strand (linker) attached to glass slide; dsDNA, one strand shown.
Summary of the method: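 A custom Agilent glass array held ~5000 unique 12-nt sequences in triplicate spots, made double-stranded by primer extension. His-tagged human MYC:MAX or MAX:MAX dimers (550 ng, produced in E. coli) were applied for 60 min at room temperature in Tris-KCl buffer, pH 7.5, with NP40, BSA and poly(dA-dT) competitor. Anti-MAX and secondary antibodies detected bound protein, with scanning at 543 nm, and binding is given as log2 normalized fluorescence.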

Chain of MYC (p64);MAX (p21), in MYC:MAX (P01106 16-454, chain 1 of 2): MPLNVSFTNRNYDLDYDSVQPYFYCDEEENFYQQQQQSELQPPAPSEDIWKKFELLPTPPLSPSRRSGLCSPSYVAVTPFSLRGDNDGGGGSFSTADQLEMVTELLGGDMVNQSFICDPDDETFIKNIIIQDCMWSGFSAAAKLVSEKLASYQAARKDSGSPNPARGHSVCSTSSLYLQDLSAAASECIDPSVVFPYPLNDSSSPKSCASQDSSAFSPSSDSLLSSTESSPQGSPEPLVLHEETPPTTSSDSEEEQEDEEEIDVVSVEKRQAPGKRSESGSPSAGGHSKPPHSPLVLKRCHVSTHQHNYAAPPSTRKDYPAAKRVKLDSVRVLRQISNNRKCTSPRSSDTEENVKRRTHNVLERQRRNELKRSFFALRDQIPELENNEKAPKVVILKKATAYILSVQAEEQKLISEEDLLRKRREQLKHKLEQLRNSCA
Chain of MYC (p64);MAX (p21), in MYC:MAX (P61244 other isoform, or with tags, fused parts or gaps |, chain 2 of 2): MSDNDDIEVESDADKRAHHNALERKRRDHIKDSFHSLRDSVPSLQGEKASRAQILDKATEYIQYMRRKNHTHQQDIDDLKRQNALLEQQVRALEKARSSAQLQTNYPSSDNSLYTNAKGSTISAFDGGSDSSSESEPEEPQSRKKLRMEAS

In order of rising binding signal:
1. CCGGCTGAGCGATAGTATTAATAGCTAAGATTACTATATCGACG  -0.0333 log2 normalized fluorescence
2. CCGGCTGATGAGCAGTATTAATAGCTAAGATTACTATATCGACG  -0.0208 log2 normalized fluorescence
3. CCGGCTGATCCGCTGTATTAATAGCTAAGATTACTATATCGACG  -0.0182 log2 normalized fluorescence
4. CCGGCTGAGGCCCCGTATTAATAGCTAAGATTACTATATCGACG  0.00137 log2 normalized fluorescence
5. CCGGCTGAAACTGAGTATTAATAGCTAAGATTACTATATCGACG  0.00205 log2 normalized fluorescence
6. CCGGCTGAGGCGAAGTATTAATAGCTAAGATTACTATATCGACG  0.0114 log2 normalized fluorescence
7. CCGGCTGATTACGAGTATTAATAGCTAAGATTACTATATCGACG  0.0125 log2 normalized fluorescence
8. CCGGCTGAGGGTAGGTATTAATAGCTAAGATTACTATATCGACG  0.0237 log2 normalized fluorescence
9. CCGGCTGATGTATCGTATTAATAGCTAAGATTACTATATCGACG  0.124 log2 normalized fluorescence
10. CCGGCTGACGCGGAGTATTAATAGCTAAGATTACTATATCGACG  0.127 log2 normalized fluorescence
11. CCGGCTGATGGGTTGTATTAATAGCTAAGATTACTATATCGACG  0.152 log2 normalized fluorescence
12. CCGGCTGACCTGACGTATTAATAGCTAAGATTACTATATCGACG  0.202 log2 normalized fluorescence
13. CCGGCTGCCACGTAGTGTTAATAGCTAAGATTACTATATCGACG  0.23 log2 normalized fluorescence
14. CCGGCTGAAACACAGTATTAATAGCTAAGATTACTATATCGACG  0.249 log2 normalized fluorescence
15. CCGGCTGATGGTCCGTATTAATAGCTAAGATTACTATATCGACG  0.278 log2 normalized fluorescence
16. CCGGCTGACACGTAGAGTTAATAGCTAAGATTACTATATCGACG  0.293 log2 normalized fluorescence
17. CCGGCTGACGTCAGGTATTAATAGCTAAGATTACTATATCGACG  0.293 log2 normalized fluorescence
18. CCGGCTGCCACGACGTATTAATAGCTAAGATTACTATATCGACG  0.371 log2 normalized fluorescence
19. CCGGCGGACAGGTGGGATTAATAGCTAAGATTACTATATCGACG  0.375 log2 normalized fluorescence
20. CCGGCTGAAACGTTGTATTAATAGCTAAGATTACTATATCGACG  0.435 log2 normalized fluorescence
21. CCGGCTGACACGAGATATTAATAGCTAAGATTACTATATCGACG  0.491 log2 normalized fluorescence
22. CCGGCGAGCACGTGGTATTAATAGCTAAGATTACTATATCGACG  0.525 log2 normalized fluorescence
23. CCGGCAGAAACGCGGTATTAATAGCTAAGATTACTATATCGACG  0.575 log2 normalized fluorescence
24. CCGGCTGTCACGTGATATTAATAGCTAAGATTACTATATCGACG  0.587 log2 normalized fluorescence
25. CCGGCTGACACGTGATTTTAATAGCTAAGATTACTATATCGACG  0.626 log2 normalized fluorescence
26. CCGGCTGACACGTGCGCTTAATAGCTAAGATTACTATATCGACG  0.633 log2 normalized fluorescence
27. CCGGCTGACACGTGGGATTAATAGCTAAGATTACTATATCGACG  0.669 log2 normalized fluorescence
28. CCGGCTTACACGTGGTCTTAATAGCTAAGATTACTATATCGACG  0.679 log2 normalized fluorescence
29. CCGGCTGGCACGTGGGATTAATAGCTAAGATTACTATATCGACG  0.708 log2 normalized fluorescence
30. CCGGCTGACACGTGAATTTAATAGCTAAGATTACTATATCGACG  0.712 log2 normalized fluorescence
31. CCGGCTGACACGTGGGTTTAATAGCTAAGATTACTATATCGACG  0.725 log2 normalized fluorescence
32. CCGGCTGACACGTGCTGTTAATAGCTAAGATTACTATATCGACG  0.743 log2 normalized fluorescence
33. CCGGCGGACACGTGGAGTTAATAGCTAAGATTACTATATCGACG  0.745 log2 normalized fluorescence
34. CCGGCTGACACGTGACATTAATAGCTAAGATTACTATATCGACG  0.756 log2 normalized fluorescence
35. CCGGCTGCCACGTGGTGTTAATAGCTAAGATTACTATATCGACG  0.763 log2 normalized fluorescence
36. CCGGCTGACACGTGCCGTTAATAGCTAAGATTACTATATCGACG  0.783 log2 normalized fluorescence
37. CCGGCTGACACGTGCGATTAATAGCTAAGATTACTATATCGACG  0.786 log2 normalized fluorescence
38. CCGGCTGACACGTTGCATTAATAGCTAAGATTACTATATCGACG  0.792 log2 normalized fluorescence
39. CCGGCTGACACGTGTGGTTAATAGCTAAGATTACTATATCGACG  0.792 log2 normalized fluorescence
40. CCGGCCAGCACGTGGTATTAATAGCTAAGATTACTATATCGACG  0.793 log2 normalized fluorescence
41. CCGGCTGACACGTGCTCTTAATAGCTAAGATTACTATATCGACG  0.813 log2 normalized fluorescence
42. CCGGCTGACACGTGTGCTTAATAGCTAAGATTACTATATCGACG  0.818 log2 normalized fluorescence
43. CCGGCAAGCACGTGGTATTAATAGCTAAGATTACTATATCGACG  0.835 log2 normalized fluorescence
44. CCGGCTGACACGTGCTATTAATAGCTAAGATTACTATATCGACG  0.869 log2 normalized fluorescence
45. CCGGCTGCCACGTGATATTAATAGCTAAGATTACTATATCGACG  0.881 log2 normalized fluorescence
46. CCGGCTGACACGTGGATTTAATAGCTAAGATTACTATATCGACG  0.893 log2 normalized fluorescence
47. CCGGCTGACACGTGCATTTAATAGCTAAGATTACTATATCGACG  0.894 log2 normalized fluorescence
48. CCGGCTAGCACGTGGTATTAATAGCTAAGATTACTATATCGACG  0.917 log2 normalized fluorescence
49. CCGGCTGACACGTGGAGTTAATAGCTAAGATTACTATATCGACG  0.923 log2 normalized fluorescence
50. CCGGCTGCCACGTGTTATTAATAGCTAAGATTACTATATCGACG  0.969 log2 normalized fluorescence
51. CCGGCGGGCACGTGGGATTAATAGCTAAGATTACTATATCGACG  0.986 log2 normalized fluorescence
52. CCGGCTGACACGTGGGGTTAATAGCTAAGATTACTATATCGACG  1 log2 normalized fluorescence
53. CCGGCTGACACGTGCCATTAATAGCTAAGATTACTATATCGACG  1 log2 normalized fluorescence

From article PMC5515408, “Sequence-specific DNA binding by MYC/MAX to low-affinity non-E-box motifs”
